Here are results for 38 molecules from paper PMC13494018.

A number with no mark means an inactive call. The rule behind the calls is not given here.

This experiment has as its target VTCN1, Q7Z7D3.

VTCN1, Q7Z7D3, sequence (Q7Z7D3 whole entry): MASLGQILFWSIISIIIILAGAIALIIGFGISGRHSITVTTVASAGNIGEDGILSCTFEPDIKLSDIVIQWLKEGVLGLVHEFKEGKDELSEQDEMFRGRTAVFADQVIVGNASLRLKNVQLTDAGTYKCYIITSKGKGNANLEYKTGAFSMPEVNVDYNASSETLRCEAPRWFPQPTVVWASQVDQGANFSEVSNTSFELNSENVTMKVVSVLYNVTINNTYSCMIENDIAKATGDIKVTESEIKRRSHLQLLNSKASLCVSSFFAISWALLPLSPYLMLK

B1: d4r1_design_ppi_352_dldesign_0_cycle0_af2pred (protein)
chain: AAAEQNAKNLKEAEKAKKEAEEAKKLAKEDVAKGAEKLTEAAKKLAEIYEKASPEIQPYVAKELQEVAKAAQEAIKAKLEKDAA
For B1, the “binding in a display sort” value was “not found”.

B2: d3r1_design_ppi_985_dldesign_0_cycle1_af2pred (protein)
chain: EEAEKLLKEIKEKSEKAIKLAEEGKIEEAEKELQEALKIAQELAKKYPEAAPEAAKIVNKAATELEKKKEEQKKKLE
On to B2, for which the “binding in a display sort” value is “not found”.

B3: d4r2_design_ppi_53_dldesign_0_cycle1_af2pred (protein)
chain: EEAKARAEKAFARAKALKARAKELKAKGEELFANAPELGEESLKRGKVYKLQAEQYEARAEEAEALGKELAAA
Take B3: the “binding in a display sort” value is “not found”.

B4: d4r1_design_ppi_77_dldesign_0_cycle1_af2pred (protein)
chain: MKEEEKALEKANEYIEKAEELAKKALENGEGDEVFSEAGKLLEKAVEEAEKNKENREEILKRVQEVRDLLREAVLKRLKAE
With B4, the “binding in a display sort” value is “not found”.

B5: d3r1_design_ppi_897_dldesign_0_cycle0_af2pred (protein)
chain: MEAKEKVKKLTEEAIKYAEEAGDKETAEEAKKGGEALLAGAKEAEELAKKNPVAGASLQEAVIKSAELFAKSIKEEVEKKK
As for B5, the “binding in a display sort” value is “not found”.

B6: d4r1_design_ppi_104_dldesign_0_cycle0_af2pred (protein)
chain: MSIEERLEELEKRLTEETKKEAEENLKRLEEVAKELAELDPELAPEAKKALEEAKKLFEDPEKIFEAAALARESLEEFEKRLKELKE
Take B6: the “binding in a display sort” value was “not found”.

B7: d4r1_design_ppi_174_dldesign_0_cycle0_af2pred (protein)
chain: SMEEKEAAEKMKELNEIAYEEYERVVKEGTEEAAREAMRRIMEKAKEHPYKETALKYVEVTLKHLKEEVSPEAAKAAEEELKRELA
On to B7, for which the “binding in a display sort” value was “not found”.

B8: d4r2_design_ppi_48_dldesign_0_cycle1_af2pred (protein)
chain: DFTAKAAAQAKKYKAEAKANAADPEKVGEVLAKALKAANEAKEAGNPAAAAALKAAADEILKINRESLLKEET
B8: the “binding in a display sort” value was “not found”.

B9: d4r1_design_ppi_425_dldesign_0_cycle1_af2pred (protein)
chain: AAEAAAAAEKAAAAAGEKAGKAAAEHVAAGAKAGTLPQAVQDVLEQTSELKYKGDEVAAKAAYEAAREAAKAARAAA
In the case of B9, the “binding in a display sort” value was “not found”.

B10: d4r1_design_ppi_171_dldesign_0_cycle0_af2pred (protein)
chain: MEKIEEANKLLKKALELLKEVGEEYYKKVMEAIKTEGIDAAVEKAKEIAKELKKKDKEKGKIAEEAYKNLEKAKELIKEIYEE
Take B10: the “binding in a display sort” value is “not found”.

B11: d3r1_design_ppi_729_dldesign_0_cycle0_af2pred (protein)
chain: DEEKKAKEAAEEAIKAKEKLGTGKEVKKTADEAFAAAKKATPEQAKALYKKLLEWFKEEKAKAEAEIAAA
Regarding B11, the “binding in a display sort” value was “not found”.

B12: d3r1_design_ppi_897_dldesign_0_cycle1_af2pred (protein)
chain: MEALKAVEEKMKEAIEYAKKAGDEELAKEAEKRRKALLAGAERAVEVAKKNPVAGASLAQAVIKSAELASEYFKELVEKKK
For the molecule B12, the “binding in a display sort” value is “not found”.

B13: d4r1_design_ppi_104_dldesign_0_cycle1_af2pred (protein)
chain: MSIEERLEELEKRLYEEIKKKAEEYLEELEKESEKLAKLDPSLAEEAKKKYEEAKELYKDPETVYLSKSHAEENLEEVKKKIKELES
As to B13, the “binding in a display sort” value is “not found”.

B14: d4r1_design_ppi_144_dldesign_0_cycle0_af2pred (protein)
chain: DEETKKAVEEAKKAAKEAEEIAKKYPELKPLAEQAKKAAKYAEKYAKENPIAAKNAMKATKAIAEEMKKLA
B14: the “binding in a display sort” value was “not found”.

B15: d4r2_design_ppi_24_dldesign_0_cycle0_af2pred (protein)
chain: KKEEEEKEKLKNFAKQASGKAEALSDQLKDVAEKTGSEELKEKAKKLEELGKEAEKNPELGKKKEEEAKKVHKEGKEYYKAKK
As to B15, the “binding in a display sort” value is “not found”.

B16: d3r1_design_ppi_859_dldesign_0_cycle1_af2pred (protein)
chain: ESELLKQVAEAVQQAVKAALKDPEEAKKVVEKALELDAEKAIEVAKSLAEAYKIAGNEEKAAAAKKVAELLEKLSKERK
Consider B16, for which the “binding in a display sort” value is “not found”.

B17: d4r2_design_ppi_49_dldesign_0_cycle0_af2pred (protein)
chain: GKIEELKKKLKEAEKKLEEAKEKLNKAKAEAESYRIRAEANKENKEKYLKKAEEIEKEEIEKAKKEIEEYEKEKKEAEKKLKEAKE
Regarding B17, the “binding in a display sort” value is “not found”.

B18: d4r1_design_ppi_33_dldesign_0_cycle0_af2pred (protein)
chain: SEEEEKNAENLKKAAEELEKIAEEGIKKGASVEEIKKKLEEKGKEFAKKYPKNAKSYLELAKIVAKEAEKKLK
In the case of B18, the “binding in a display sort” value was “not found”.

B19: d4r1_design_ppi_77_dldesign_0_cycle0_af2pred (protein)
chain: MKEKEEALKEAKKHLKEAEKLAEEAEKNGKGDELFSKLGKHLQEAAKYAEKNKENQEEINKELQKVAKKARDAILKVQKAR
With B19, the “binding in a display sort” value was “not found”.

B20: d4r2_design_ppi_27_dldesign_0_cycle1_af2pred (protein)
chain: GKEKEEKEKAEKIVEEAKKELEEAKEYGKKTTKEEGAEKLEEVAKKLKEKAEEFLATGKEEWKHAGAKLESLAIRAELYAKGLRRE
As for B20, the “binding in a display sort” value is “not found”.

B21: d4r1_design_ppi_339_dldesign_0_cycle0_af2pred (protein)
chain: SEKAEKAAKEAEEEAKKAKELAKEAAKLSPSYAAAFKKLAEAFKKAAKLLKEDYEKGLKEFKELKKSFELAKKAAAKAKAAAAA
In the case of B21, the “binding in a display sort” value is “not found”.

B22: d3r1_design_ppi_891_dldesign_0_cycle1_af2pred (protein)
chain: AEEALKEEMVKKAKEVAEKAAKAGYPEEAKQAAKAGAAFAPEKGEEIKKYAEEEIKKAEKEKEEKKKKEKEKKE
As for B22, the “binding in a display sort” value is “not found”.

B23: d4r1_design_ppi_310_dldesign_0_cycle0_af2pred (protein)
chain: MEAIEEMRKKKEEAIKEAEESNPEEGAKIMEEAMKEIQEIANKAIKSSSSEEAKKILEEHEKLVEELEKKKEELKKKAEEEKK
Regarding B23, the “binding in a display sort” value is “not found”.

B24: d4r2_design_ppi_34_dldesign_0_cycle0_af2pred (protein)
chain: SGAGQAKMERNAALSSLRAAKANPALAEIAAEDAIEAAKRALAVPEASPEVKEEAERVRKEAEAVGAAAKAAKAA
With B24, the “binding in a display sort” value was “not found”.

B25: d3r1_design_ppi_728_dldesign_0_cycle1_af2pred (protein)
chain: DIRENIKKLAKELKKEAEKLSEYDPELAKKAIEYAKKAEAAKTAEEAAKYATKAAEYVEKAEELAKKKKEELEK
With B25, the “binding in a display sort” value is “not found”.

B26: d4r2_design_ppi_27_dldesign_0_cycle0_af2pred (protein)
chain: SEEEKKKKEAEKKVEEAKKKLEEAKKFAKEGKKEEGAKKLEEVAKELDEKADEFFASGSEEYREAGAKLGSLSIRAKLYAEGLKAK
With B26, the “binding in a display sort” value is “not found”.

B27: d4r1_design_ppi_171_dldesign_0_cycle1_af2pred (protein)
chain: MKEIEEAQKKYKEALEKLKEVGEEYYQAVLDAIKNKGIEEAVKTAEKLAKELEKEDPEKGKKAKEAAELLKEAKKLIEKVRKE
Turning to B27, the “binding in a display sort” value is “not found”.

B28: d3r1_design_ppi_994_dldesign_0_cycle0_af2pred (protein)
chain: MEELEKVAKKILKEAKKRAEEAAKKGAESENGEEVFTKGLQETLEKASEEAEKAGLPDELAVKVLKEIVKYGNEVKKAALAARA
Consider B28, for which the “binding in a display sort” value was “not found”.

B29: d4r2_design_ppi_159_dldesign_0_cycle1_af2pred (protein)
chain: ELEEEAKKAKEVAEKLKKFNLESRLEADEIEAKSKAALREGKENNEEAKKEGLKKVKEQLKKAEELLKKL
Regarding B29, the “binding in a display sort” value is “not found”.

B30: d4r2_design_ppi_152_dldesign_0_cycle0_af2pred (protein)
chain: AAAAAEAEKAAAAATQKAEELAEKRGEEHGAEVGLKKYLENPEEAKKMGKEIYELGLKKYKELKKKEEEEK
For the molecule B30, the “binding in a display sort” value was “not found”.

B31: d3r1_design_ppi_851_dldesign_0_cycle0_af2pred (protein)
chain: DEVKKLLEEAKKLAEKAEELAKKGGSVEEVEKAAEKAQEAAVKAIKLAAKTEDGEKLTKEAGKYAQKATQAAAEAKEKAKKEA
Turning to B31, the “binding in a display sort” value is “not found”.

B32: d4r1_design_ppi_144_dldesign_0_cycle1_af2pred (protein)
chain: DEEVKKAAKEAKEAAKEAEKLAKKDKSLKPLAEQAKKAAKYAEYYTKINPTLALNAAKAAKKIYEEMKKLA
In the case of B32, the “binding in a display sort” value was “not found”.

B33: d3r1_design_ppi_734_dldesign_0_cycle0_af2pred (protein)
chain: SSEEELKLLTGKNALEILPEILKEAEKLLKEAKKTGDKEKLKEAIKQAENAIAAAKAAAIVDPKKAEEYKKKAEKLKKEAEKLL
On to B33, for which the “binding in a display sort” value is “not found”.

B34: d4r1_design_ppi_339_dldesign_0_cycle1_af2pred (protein)
chain: AEEAEKAAKEAEEKAKEAEELAKEAAKLHPTYAQAFELLAKAFKKAAELLKKDYKEGKKYFEELKESFERAKKALAIAKKEKAA
Take B34: the “binding in a display sort” value was “not found”.

B35: d4r2_design_ppi_0_dldesign_0_cycle1_af2pred (protein)
chain: VAKELAKKFQKAIEALFEASTIEEVPEARAKVKEARKIAREGVENPETAKEKLEEGVKLVEKKAKEMEEKKKKEEEEKLK
B35: the “binding in a display sort” value was “not found”.

B36: d3r1_design_ppi_981_dldesign_0_cycle1_af2pred (protein)
chain: MEEFAKEMEKWSEEAAKKYEEAKELAKKDPKEGVKVLEEAIKELEEKAKEYEKKGPYGKNIAKALNWLAKKFKELKKKIEAS
Turning to B36, the “binding in a display sort” value is “not found”.

B37: d4r1_design_ppi_219_dldesign_0_cycle1_af2pred (protein)
chain: AAEAEEYRKKAAEYIQELQELKTEIKATGTEEQAKKADEIWEEYKKKVKEAKEKYKDGTDLELAKALYKIAKENYEKLKELKE
With B37, the “binding in a display sort” value was “not found”.

B38: d4r2_design_ppi_24_dldesign_0_cycle1_af2pred (protein)
chain: SMEKEKEEELKNYAKQVAGKAFTYSDQLKEVAEKTGLEELKEKAEELEKLGKEALENPEKAKEYEAKAKEVFKEGRELYKKAK
Consider B38, for which the “binding in a display sort” value is “not found”.
